For 33 molecules, Potency results are on record in PubChem BioAssay AID504599 (National Center for Advancing Translational Sciences (NCATS), 2011).

Values joined by “and” are separate entries in the source; they are usually repeats but may differ in a detail not shown here. Identical values can stand only once. Active and inactive are the calls of the source. The call rests on the fitted dose curve; in most records, active means well fitted inhibition curve with a large enough effect; inconclusive means small, poorly fitted or top-dose-only effect; inactive means flat fitted curve, though single readings scatter.

A short description of this assay: Quantitative high throughput screen for delayed death inhibitors of the malarial parasite plastid, 96 hour incubation. The conditions noted are these: P. falciparum luciferase growth. An excerpt:
NIH Molecular Libraries Probe Production Network [MLPCN] NIH Chemical Genomics Center [NCGC] MLPCN Grant: R21 NS059500 Assay Provider: David Fidock and Eric Ekland, Columbia University The goal of this screen is to discover new antimalarial compounds that act by inhibiting the development of the apicoplast in the malarial parasite Plasmodium falciparum. The biochemical processes that make this organelle essential for erythrocytic stage parasites are not well understood. However, antibiotics, such as azithromycin and tetracycline, which target the apicoplast translational machinery, have a potent antimalarial effect. […] We have developed a cell-based assay that measures parasite growth based on the expression of an integrated copy of a firefly luciferase reporter. To detect small molecules that cause this 'delayed death' phenotype, erythrocytes infected with the luciferase-expressing parasites were incubated with compounds for either one or two generations, corresponding to 48 and 96 hours, respectively. Compounds that inhibit parasite growth in the second generation, but not the first, should be enriched in antimalarials that target the apicoplast. Growth inhibition is detected by a decrease in luciferase activity
Four microliters of culture medium (RPMI 1640 with 0.5% w/v Albumax (GIBCO), 24 mM sodium bicarbonate and 10 ug/mL gentamycin) were dispensed by a Multi-drop Combi into white solid 1536-well plates (Grenier) and 23 nL compound was added by a pin tool. Four microliters of infected erythrocytes (2% hematocrit, 0.1% parasitemia final concentration) in culture medium were dispensed and the plates incubated for 96 hours at 37 C in 5% CO2. Two microliters of luciferase detection reagent was added and luminescence was detected by a ViewLux (PerkinElmer) reader
In the case of `C[C@@H]1CN([C@@H](C)CO[Si](C)(C)C(C)(C)C)C(=O)c2cc(NC(=O)Nc3ccccc3)ccc2O[C@@H](C)CCCCO[C@H]1CN(C)S(=O)(=O)c1ccc(F)cc1`, the Potency was 0.6 nM (active).
`C[C@@H]1CN([C@@H](C)COC(=O)c2ccccc2)C(=O)c2cc(NC(=O)Nc3ccccc3)ccc2O[C@@H](C)CCCCO[C@H]1CN(C)C(=O)OC(C)(C)C`: the Potency is 356 nM (active).
Take `Cc1noc(C)c1NC(=O)Nc1ccc2c(c1)C(=O)N(C(C)C)C[C@@H](C)[C@H](CN(C)S(=O)(=O)c1ccc(F)cc1)OCCCC[C@H](C)O2`: the Potency is 44.9 nM (active) and 1.42 µM (active).
`C[C@@H]1CN(CCO)C(=O)c2cc(NC(=O)Nc3ccccc3)ccc2O[C@@H](C)CCCCO[C@H]1CN(C)S(=O)(=O)c1ccc(F)cc1`: the Potency was 179 nM (active).
Consider `C[C@@H]1CN(C)C(=O)c2cc(NC(=O)Nc3ccccc3)ccc2O[C@@H](C)CCCCO[C@@H]1CN(C)S(=O)(=O)c1ccc(F)cc1`, for which the Potency was 1000 nM (active).
The result for `C[C@@H]1CN([C@@H](C)CO)C(=O)c2cc(NC(=O)Nc3ccccc3)ccc2O[C@@H](C)C/C=C\CO[C@H]1CN(C)S(=O)(=O)c1ccc(F)cc1` reads 252 nM (active); that for `C[C@@H]1CN([C@@H](C)COC(=O)c2ccccc2)C(=O)c2cc(NC(=O)Nc3ccccc3)ccc2O[C@@H](C)CCCCO[C@H]1CN(C)S(=O)(=O)c1ccc(F)cc1`, 44.9 nM (active); that for `COCCOCOC[C@H](C)N1C[C@@H](C)[C@H](CN(C)S(=O)(=O)c2ccc(F)cc2)OCCCC[C@H](C)Oc2ccc(NC(=O)Nc3ccccc3)cc2C1=O`, 11.3 nM (active).
Regarding `C[C@@H]1CN([C@@H](C)CO)C(=O)c2cc(NC(=O)Nc3ccccc3)ccc2O[C@@H](C)CCCCO[C@H]1CN(C)S(=O)(=O)c1ccc(C(F)(F)F)cc1`, the Potency is 798 nM (active).
Regarding `C=CCOC(=O)N(C)C[C@@H]1OCCCC[C@H](C)Oc2ccc(NC(=O)Nc3ccccc3)cc2C(=O)N([C@H](C)COC(=O)c2ccccc2)C[C@H]1C`, the Potency is 504 nM (active).
As for `C[C@@H]1CN([C@@H](C)CO)C(=O)c2cc(Nc3nc4ccccc4o3)ccc2O[C@@H](C)CCCCO[C@H]1CN(C)S(=O)(=O)c1ccc(F)cc1`, the Potency was 1130 nM (active).
The result for `C[C@@H]1CN([C@H](C)CO[Si](C)(C)C(C)(C)C)C(=O)c2cc(NC(=O)Nc3ccccc3)ccc2O[C@@H](C)CCCCO[C@H]1CN(C)S(=O)(=O)c1ccc(F)cc1` reads 159 nM (active); that for `CC(C)N1C[C@@H](C)[C@H](CN(C)S(=O)(=O)c2ccc(F)cc2)OCCCC[C@H](C)Oc2ccc(NC(=O)Nc3ccccc3)cc2C1=O`, 17.9 nM (active).
The result for `C[C@@H]1CN([C@@H](C)COC(=O)C(C)(C)C)C(=O)c2cc(NC(=O)Nc3ccccc3)ccc2O[C@@H](C)CCCCO[C@H]1CN(C)S(=O)(=O)c1ccc(F)cc1` reads 5.7 nM (active); that for `C=CCOC(=O)N(C)C[C@H]1OCCCC[C@H](C)Oc2ccc(NC(=O)Nc3ccccc3)cc2C(=O)N([C@@H](C)CO[Si](C)(C)C(C)(C)C)C[C@H]1C`, 126 nM (active); that for `C[C@@H]1CN([C@@H](C)COC(C)(C)C)C(=O)c2cc(NC(=O)Nc3ccccc3)ccc2O[C@@H](C)CCCCO[C@H]1CN(C)S(=O)(=O)c1ccc(F)cc1`, 0.8 nM (active).
With `C[C@@H]1CN([C@@H](C)CN=[N+]=[N-])C(=O)c2cc(NC(=O)Nc3ccccc3)ccc2O[C@@H](C)CCCCO[C@H]1CN(C)S(=O)(=O)c1ccc(F)cc1`, the Potency is 3.6 nM (active).
On to `C[C@@H]1CCCCO[C@H](CN(C)C(=O)Nc2ccc(F)cc2)[C@H](C)CN([C@@H](C)CO)C(=O)c2cc(NS(=O)(=O)c3ccccc3)ccc2O1`, for which the Potency was 113 nM (active).
The result for `COc1ccc(COCCN2C[C@@H](C)[C@H](CN(C)S(=O)(=O)c3ccc(F)cc3)OCCCC[C@H](C)Oc3ccc(NC(=O)Nc4ccccc4)cc3C2=O)cc1` reads 71.1 nM (active).
As for `Cc1noc(C)c1NC(=O)Nc1ccc2c(c1)C(=O)N([C@@H](C)CO)C[C@@H](C)[C@H](CN(C)S(=O)(=O)c1ccc(F)cc1)OCCCC[C@H](C)O2`, the figure is 79.8 nM (active); as for `C[C@@H]1CN([C@@H](C)CO)C(=O)c2cc(NC(=O)Nc3ccccc3)ccc2O[C@@H](C)CCCCO[C@H]1CN(C)S(=O)(=O)c1cccc(F)c1`, 7.1 nM (active); as for `C[C@@H]1CN([C@@H](C)CO)C(=O)c2cc(N)ccc2O[C@@H](C)CCCCO[C@H]1CN(C)S(=O)(=O)c1ccc(F)cc1`, 63.4 nM (active).
Turning to `C=CCOC(=O)N(C)C[C@@H]1OCCCC[C@H](C)Oc2ccc(NC(=O)Nc3ccccc3)cc2C(=O)N([C@@H](C)CO)C[C@H]1C`, the Potency is 252 nM (active).
As for `COCOC[C@H](C)N1C[C@@H](C)[C@H](CN(C)S(=O)(=O)c2ccc(F)cc2)OCCCC[C@H](C)Oc2ccc(NC(=O)Nc3ccccc3)cc2C1=O`, the Potency is 8 nM (active).
Consider `C[C@@H]1CN([C@@H](C)CO)C(=O)c2cc(NC(=O)Nc3ccccc3)ccc2O[C@@H](C)C/C=C/CO[C@H]1CN(C)S(=O)(=O)c1ccc(F)cc1`, for which the Potency is 79.8 nM (active).
On to `C[C@@H]1CCCCO[C@@H](CN(C)Cc2ccc(F)cc2)[C@H](C)CN([C@@H](C)CO)C(=O)c2cc(NC(=O)Nc3ccccc3)ccc2O1`, for which the Potency is 2830 nM (active).
For the molecule `C[C@@H]1CN([C@@H](C)CO)C(=O)c2cc(NC(=O)Nc3ccccc3)ccc2O[C@@H](C)CCCCO[C@H]1CN(C)S(=O)(=O)c1cccnc1`, the Potency was 2830 nM (active).
`COc1ccc(COC[C@H](C)N2C[C@@H](C)[C@H](CN(C)Cc3ccc(OC)cc3)OCCCC[C@H](C)Oc3ccc(NC(=O)Nc4ccccc4)cc3C2=O)cc1`: the Potency is 449 nM (active).
For `C[C@@H]1CN(CCO[Si](C)(C)C(C)(C)C)C(=O)c2cc(NC(=O)Nc3ccccc3)ccc2O[C@@H](C)CCCCO[C@H]1CN(C)S(=O)(=O)c1ccc(F)cc1`, the Potency is 40 nM (active).
The result for `C[C@@H]1CN([C@@H](C)CO)C(=O)c2cc(NC(=O)Nc3ccccc3)ccc2O[C@@H](C)CCCCO[C@H]1CN(C)C(=O)OC(C)(C)C` reads 711 nM (active).
The result for `CC(C)NC(=O)Nc1ccc2c(c1)C(=O)N([C@@H](C)CO)C[C@@H](C)[C@H](CN(C)S(=O)(=O)c1ccc(F)cc1)OCCCC[C@H](C)O2` reads 449 nM (active).
Consider `C[C@@H]1CN([C@@H](C)CO)C(=O)c2cc(NC(=O)Nc3ccccc3)ccc2O[C@@H](C)CCCCO[C@H]1CN(C)S(=O)(=O)c1ccccc1F`, for which the Potency was 449 nM (active).
The result for `C[C@@H]1CN([C@@H](C)CO)C(=O)c2cc(NC(=O)Nc3ccccc3)ccc2O[C@@H](C)CCCCO[C@H]1CN(C)Cc1ccc(C(F)(F)F)cc1` reads 711 nM (active).
